Measurements as given in the supplement of paper PMC12645437, “Orthogonal IMiD-Degron Pairs Induce Selective Protein Degradation in Cells” (ACS Chemical Biology, 2025).
The full ranking holds about 8,300 sequences; the median of “log2 fold change of degron read counts, EGFP-low vs EGFP+ sorted cells (limma voom), compound-induced degradation” is about -1.1, and the highest 2% start at about 3.2. This is one part of a sample in which the highest values are shown more often than they occur.

T1: CRBN, Q96SW2
T1 chain: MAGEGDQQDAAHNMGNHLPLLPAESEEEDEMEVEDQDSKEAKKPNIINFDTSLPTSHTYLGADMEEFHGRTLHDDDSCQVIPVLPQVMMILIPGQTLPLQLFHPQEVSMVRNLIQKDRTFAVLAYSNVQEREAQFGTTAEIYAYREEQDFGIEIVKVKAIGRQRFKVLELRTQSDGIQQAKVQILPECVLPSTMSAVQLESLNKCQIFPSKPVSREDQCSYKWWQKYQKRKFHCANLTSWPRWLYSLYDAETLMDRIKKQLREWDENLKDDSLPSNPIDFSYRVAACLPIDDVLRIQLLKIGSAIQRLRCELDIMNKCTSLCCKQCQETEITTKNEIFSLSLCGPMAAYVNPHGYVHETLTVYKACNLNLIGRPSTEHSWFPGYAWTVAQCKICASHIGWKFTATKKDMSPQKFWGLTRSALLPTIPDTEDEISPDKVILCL


Molecular target: T1, CRBN, Q96SW2
Assay: log2 fold change of degron read counts, EGFP-low vs EGFP+ sorted cells (limma voom), compound-induced degradation; higher = more compound-induced degradation of the degron-EGFP fusion; degrons are variants of IKZF1/3 zinc finger 2; compound dose not given here
Conditions: Jurkat, 18 h
[1] = compound: compound 19 (5-tert-butyl-thalidomide)
[2] = compound: compound 22 (5-morpholino-thalidomide)
[3] = compound: compound 33 (diphenyl IMiD analogue)
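Further: pooled lentiviral library of zinc finger degron-EGFP fusions in mCherry-positive Jurkat cells, FACS-sorted after compound exposure, with degron abundance counted by next-generation sequencing.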

Sequence | log2 fold change of degron read counts [1] | log2 fold change of degron read counts [2] | log2 fold change of degron read counts [3] | log2 fold change of degron read counts (compound: thalidomide)
FVCDVCGAGFTQKGNLLRHIKL [46F_47V_49D_50V_52G_53A_54G_55F_67L_, Q9UKT9] | -0.789 | 1.19 | -0.11 | 0.879
FECDQCGALFTQKGNLLRHIKL [46F_47E_49D_50Q_52G_53A_54L_55F_67L_, Q9UKT9] | -3.05 | -3.86 | -3.38 | -2.52
FDCNVCGAFFTQKGNLLRHIKL [46F_47D_49N_50V_52G_53A_54F_55F_67L_, Q9UKT9] | -2.06 | -2.22 | -1.25 | -1.25
FRCEICGAHFTQKGNLLRHIKL [46F_47R_49E_50I_52G_53A_54H_55F_67L_, Q9UKT9] | -0.542 | -0.83 | 0.979 | 0.735
LDCEICGFNCTQKGNLLRHIKL [46L_47D_49E_50I_52G_53F_54N_55C_67L_, Q9UKT9] | -1.97 | -2.54 | -2.01 | -1.74
FVCEVCGAAFTQKGNLLRHIKL [46F_47V_49E_50V_52G_53A_54A_55F_67L_, Q9UKT9] | 1.64 | 3.28 | 2.3 | 3.36
FECEVCGAAFTQKGNLLRHIKL [46F_47E_49E_50V_52G_53A_54A_55F_67L_, Q9UKT9] | 2.56 | -0.651 | 1.75 | 2.51
FLCEVCGAAFTQKGNLLRHIKL [46F_47L_49E_50V_52G_53A_54A_55F_67L_, Q9UKT9] | 1.91 | 0.166 | 1.52 | 1.55
FICEVCGAAFTQKGNLLRHIKL [46F_47I_49E_50V_52G_53A_54A_55F_67L_, Q9UKT9] | 0.0772 | 3 | 2.31 | 3.04
FFCEVCGAAFTQKGNLLRHIKL [46F_47F_49E_50V_52G_53A_54A_55F_67L_, Q9UKT9] | 3.47 | 3.39 | 2.35 | 1.61
FFCPVCGAAFTQKGNLLRHIKL [46F_47F_49P_50V_52G_53A_54A_55F_67L_, Q9UKT9] | 2.88 | 2.91 | 2.41 | 1.09
FRCEVCGAAFTQKGNLLRHIKL [46F_47R_49E_50V_52G_53A_54A_55F_67L_, Q9UKT9] | 2.61 | 2.62 | 2.86 | 2.62
FACEVCGAAFTQKGNLLRHIKL [46F_47A_49E_50V_52G_53A_54A_55F_67L_, Q9UKT9] | 3.64 | 2.99 | 1.02 | 1.31
FICNVCGAQFTQKGNLLRHIKL [46F_47I_49N_50V_52G_53A_54Q_55F_67L_, Q9UKT9] | -1.95 | 0.393 | 2 | 0.761
FWCEQCGAIFTQKGNLLRHIKL [46F_47W_49E_50Q_52G_53A_54I_55F_67L_, Q9UKT9] | -0.201 | 0.552 | 0.154 | -1.07
FVCEVCGAIFTQKGNLLRHIKL [46F_47V_49E_50V_52G_53A_54I_55F_67L_, Q9UKT9] | -1.03 | -0.779 | 1.43 | 1.47
FICEVCGAIFTQKGNLLRHIKL [46F_47I_49E_50V_52G_53A_54I_55F_67L_, Q9UKT9] | -1.14 | 0.0357 | 2.04 | 1.14
FSCEVCGAIFTQKGNLLRHIKL [46F_47S_49E_50V_52G_53A_54I_55F_67L_, Q9UKT9] | 1.27 | 0.887 | 1.42 | 0.379
FQCEVCGAIFTQKGNLLRHIKL [46F_47Q_49E_50V_52G_53A_54I_55F_67L_, Q9UKT9] | -1.13 | 3.07 | 2.65 | 3.7
FRCEVCGAIFTQKGNLLRHIKL [46F_47R_49E_50V_52G_53A_54I_55F_67L_, Q9UKT9] | -1.36 | -1.29 | 0.815 | 1.07
FYCEVCGAIFTQKGNLLRHIKL [46F_47Y_49E_50V_52G_53A_54I_55F_67L_, Q9UKT9] | 2.89 | 3.45 | 2.43 | 0.38
